The list is not random: actives were taken first. Their share in the collection is about 19%.
HT1080-NT tox: kills 2HG-producing HT-1080-NT fibrosarcoma cells | HT-1080-NT fibrosarcoma viability, CellTiter-Glo ATP luminescence, 48 h | 1.6% of 360,000 active | AID 686970 | Potency, µM (highest dose often 46.1 µM), without a hit: at the top dose activity, negative = less viability, actives largely listed as cytotoxic;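 note: NT is the 2HG producing partner of a matched IDH1 knockdown line; 0% = DMSO-treated cells and -100% = media-only wells without cells; nearly all actives have a fitted effect of over 55% in size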
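HT-1080-NT fibrosarcoma cells (2HG-overproducing), 750 cells/well in RPMI with 5% FBS, dosed after 2 h and incubated 48 h at 37C. CellTiter-Glo luminescence normalized to DMSO and no-cell wells; concentration-response curves fitted and classed.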
KB-V1 MDR tox: KB-V1 MDR subline cytotoxicity; KB-V1 MDR cells viability, CellTiter-Glo, 72 h; Potency, µM (top dose mostly 46.1 µM), actives largely listed as cytotoxic; 3.4% of 400,000 active; note: nearly all actives have a fitted effect of over 60% in size
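Compound-treated KB-V1 multidrug-resistant cells, 72 h, 37 degrees C; viability by CellTiter-Glo. Fitted qHTS curves give the values.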
KB-3-1 cytotox: KB-3-1 parental cell cytotoxicity; KB-3-1 viability, CellTiter-Glo ATP luminescence, 72 h; Potency, µM (titrated, usually from 46.1 µM), most hits filed as cytotoxic; 1.4% of 400,000 active; AID 1347075; note: nearly all actives have a fitted effect of over 60% in size
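Cytotoxicity in the drug-sensitive parental line KB-3-1 was scored as loss of CellTiter-Glo luminescence following 72 h incubation with compound. Values come from curve fitting of normalized concentration-response data.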
TDP1 cell CPT: DT40-hTDP1 cell growth loss with CPT | chicken DT40 Tdp1-/-;hTDP1 cells + 20 nM CPT, ATP luminescence, 48 h | Potency, µM (titrated, usually from 46.2 µM), without a hit: at the top dose activity change, negative = growth inhibition, usual class: inhibitors | 12% of 420,000 active | AID 686979; note: nearly all actives have a fitted effect of over 55% in size
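Chicken DT40 Tdp1-/- cells complemented with human TDP1, 400 cells/well, exposed to compounds plus 20 nM camptothecin for at least 48 h at 37 C; viability read as ATP content by CellTiter-Glo luminescence.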
TDP1 cell noCPT: qHTS for Inhibitors of human tyrosyl-DNA phosphodiesterase 1 (TDP1): qHTS in cells in absence of CPT; 15% of 420,000 active; Potency, µM (top dose mostly 46.2 µM), without a hit: at the top dose activity change, negative = growth inhibition, actives largely listed as inhibitors; AID 686978, 2013; DT40 Tdp1-/- hTDP1 cells, no CPT, ATP luminescence, 48 h; note: nearly all actives have a fitted effect of over 55% in size
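DT40 Tdp1-/-;hTDP1 cells, no CPT (DMSO vehicle only), 400 cells/well; compounds pin-transferred; ≥48 hr, 37 °C; CellTiter-Glo 30 min RT dark, luminescence read.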
HT1080 IDH1KD tx: HT-1080 IDH1 knockdown cell toxicity (counter line); 2% of 360,000 active; Potency, µM (doses to about 46.1 µM), inactives show at the highest dose activity, negative = toxicity, usual class: cytotoxic; HT-1080 IDH1 knockdown viability, ATP luminescence, 48 h;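 note: 0% = DMSO wells and -100% = cell-free medium wells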
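Viability of IDH1-knockdown HT-1080 fibrosarcoma cells was assessed by CellTiter-Glo after 48 h at 37 °C with titrated compound; concentration-effect curves were classified by fit quality and response size.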
The depositor's hits bear a star; i = inactive; ? = inconclusive; · = no result given. Calls come from the whole dose curve; as a rule, active = well fitted curve in the direction sought with a large enough effect; inconclusive = small, poorly fitted or top-dose-only effect, or another doubt; inactive = no such curve, though single readings can be large; an effect the other way counts as inactive or inconclusive. Unless noted, % is set by controls: 0 for no effect and ±100 for the full control effect; potency is the fitted concentration of half-maximal effect.

SMILES	HT1080-NT tox	KB-V1 MDR tox	KB-3-1 cytotox	TDP1 cell CPT	TDP1 cell noCPT	HT1080 IDH1KD tx
CCOC(=O)CSc1nc(-c2ccccn2)ncc1OC	7%	?	i	8.2µM*	4.6µM*	8%
COc1ccc(C)cc1NC(=S)NC(C)c1ccc(OC)c(OC)c1 (stereo unspecified)	-8%	i	i	?	?	0%
CCCc1nc2c3ccccc3ccn2c1Cc1ccc(C)cc1	?	i	i	21µM*	?	?
Cc1occc1-c1nnc(SCCCC(=O)c2ccc(F)cc2)n1C	-4%	?	i	18µM*	16µM*	-1%
O=C1CC(N(CCc2ccccc2)C(=S)Nc2ccccc2)C(=O)N1c1ccc(Br)cc1 (stereo unspecified)	16µM*	?	?	16µM*	18µM*	?
COc1ccc(-n2ncc3c(NC4CCCC4)ncnc32)cc1	·	i	i	?	?	·
C/C(=C\C(=O)c1ccc(Br)cc1)NNC(=O)c1ccccc1	-31%	i	i	?	18µM*	-28%
Cc1ccc(O)c(C(=O)c2cnn(-c3ccccc3)c2)c1	2%	?	i	7.3µM*	12µM*	1%
CN1/C(=C\P(=O)(N(C)C)N(C)C)C(C)(C)c2ccccc21	?	i	i	5.8µM*	3.7µM*	?
Cc1[nH]c2ccccc2c(=O)c1CN1CCCCCC1	-1%	?	i	8%	-10%	20%
CCOc1ccc(C(C)=O)cc1COC(=O)CNC(=O)C12CC3CC(CC(C3)C1)C2	15%	i	i	-22%	?	11%
CCOC(=O)C1(Cc2cccc(OC)c2)CCN(Cc2cc(OC)ccc2OC)CC1	-3%	i	i	?	16µM*	?
CC(=O)n1cc(/C=N/NC(N)=S)c2ccccc21	18%	5.2µM*	?	?	-102%	6%
CCc1ccccc1Nc1cc(C(=O)NC(C)c2ccccc2)c2ccccc2n1 (stereo unspecified)	·	i	i	29µM*	?	·
O=C1CCN(S(=O)(=O)c2ccccc2)CCN1CCOCc1cccc(F)c1	-1%	?	i	-25%	-32%	7%
Cc1cc2ccc(=O)oc2cc1OC[C@@H](O)C(C)(C)O	·	·	·	21%	14%	·
Cc1ccc(C)c(NC(=O)Cn2c(=O)n(Cc3ccco3)c(=O)c3ccc(C(=O)NC4CCCC4)cc32)c1	·	i	i	?	16µM*	·
CCn1cc(/C=N/NC(=O)c2cc3c(ccc4ccccc43)o2)c2ccccc21	-24%	18µM*	?	?	?	-26%
CCN(CC)CCCn1c2c(c(SCC(=O)Nc3cc(C)cc(C)c3)nc1=O)CCC2	-16%	i	i	-22%	?	-24%
CCCS(=O)c1nc(C)cc(C)c1S(C)(=O)=O (stereo unspecified)	2%	i	i	-21%	0%	16%
CC(=O)c1ccc(N2CCN(C(=O)CN3C(=O)NC4(CCCCC4)C3=O)CC2)c(F)c1	0%	i	i	-24%	-18%	6%
COc1ccc(/C=N/Nc2ccc([N+](=O)[O-])cc2)cc1O	-27%	?	?	?	?	?
Cc1ccc(S(=O)(=O)N2C[C@H]3[C@H]4C(=O)N(c5ccccc5)C(=O)[C@H]4C[C@H](OC(=O)NCc4ccccc4F)[C@@]3(O)C2)cc1	-2%	i	i	1%	-29%	10%
O=S1(=O)CCO[C@H]2CCCC[C@@H]2N1Cc1ccccc1Br	·	?	i	?	?	·
N#Cc1ccsc1NC(=O)COC(=O)c1cc2ccccc2cc1O	?	i	i	12%	-17%	?
SMILES	HT1080-NT tox	KB-V1 MDR tox	KB-3-1 cytotox	TDP1 cell CPT	TDP1 cell noCPT	HT1080 IDH1KD tx
COc1ccc(-c2oc3ccc(N4CCOCC4)cc3c2C#CC2(O)CCCCC2)cc1	?	i	21µM*	?	16µM*	21µM*
Cc1ccc(Cl)cc1N1CCN(C(=O)CN2C(=O)COc3ccc(S(=O)(=O)N4CCCCCC4)cc32)CC1	·	26µM*	?	·	·	·
COc1ccc(C(=O)N2CCN(CCNC(=O)C(=O)Nc3ccc(Br)cc3)CC2)cc1	-1%	?	?	?	?	-21%
CSc1cccc(N2C(=O)N(Cc3ccc([N+](=O)[O-])cc3)c3ccccc3S2(=O)=O)c1	·	i	i	-8%	-21%	·
COc1ccccc1NC(=O)NNC(=O)c1ccc2ccccc2c1O	3%	i	i	-6%	11%	-10%
CCN(Cc1nc(-c2cccc(C)c2)no1)C(=O)c1ccc2c(c1)OCO2	-24%	?	i	-5%	-6%	2%
NC(=O)C1CCN(c2nc(C3CC3)nc3c2nnn3Cc2ccccc2Cl)CC1	3%	i	i	-7%	-21%	-1%
Cc1cccc(-c2nc(CCNC(=O)c3ccccc3Br)cs2)c1	·	·	·	18µM*	21µM*	·
CCCC(C)NC(=S)NC(=O)c1cc(S(=O)(=O)N2CCOCC2)ccc1C (stereo unspecified)	1%	i	i	21µM*	13µM*	1%
COC(=O)c1c(C)[nH]c(C(=O)CN2C(=O)C3CC=CCC3C2=O)c1C (stereo unspecified)	-3%	21µM*	i	?	?	-6%
Cc1c(C(=O)NCC2CCCO2)sc2nc(-c3ccc(F)cc3)cn12 (stereo unspecified)	-3%	i	i	15µM*	?	-21%
CC(=O)c1ccc(O)c(CSc2nncn2C)c1	4%	?	i	-14%	19%	9%
CC(C)(C)c1ccc(Cn2c(=N)n(CC(O)c3ccco3)c3ccccc32)cc1 (stereo unspecified)	23µM*	?	?	2.6µM*	2.6µM*	21µM*
COc1ccc(/C=C2\SC(=S)N(CCCC(=O)N3CCN(C)CC3)C2=O)cc1	26µM*	i	i	?	?	16µM*
FC(F)Sc1ccc(NC(=S)NC2CCCC2)cc1	-9%	?	i	?	16µM*	-17%
CCc1ccnc(NS(=O)(=O)c2ccc3c(c2)CCO3)c1	2%	i	i	5%	-1%	8%
CCn1c2c(c(=N)c3c1CCC3)CCCC2	?	?	12µM*	?	9.2µM*	-19%

Compound activity deposited in PubChem by National Center for Advancing Translational Sciences (NCATS).
